Assay in all cases: NCI-60 one-dose screen, 48 h (100 = growth as untreated, 0 = no growth, -100 = all killed)
For one test, the system named is SR leukemia. As to conditions: 10 µM unless noted.
For a further test, the system named is RPMI-8226 leukemia. As to conditions: 10 µM unless noted.
The next test has as its system OVCAR-8 ovarian. As to conditions: 10 µM unless noted.
The subject of another test is OVCAR-5 ovarian. As to conditions: 10 µM unless noted.
For the next test, the system named is OVCAR-4 ovarian. The settings on record: 10 µM unless noted.
Another test relates to SK-OV-3 ovarian. The settings on record: 10 µM unless noted.
The test system of the next test is IGROV1 ovarian. The settings on record: 10 µM unless noted.
The test system of the next test is OVCAR-3 ovarian. As to conditions: 10 µM unless noted.
A further test concerns NCI/ADR-RES ovarian. As to conditions: 10 µM unless noted.
The next test relates to T-47D breast. As to conditions: 10 µM unless noted.
For the next test, the system named is BT-549 breast. The settings on record: 10 µM unless noted.
Another test deals with MDA-MB-435 melanoma. The settings on record: 10 µM unless noted.
For the next test, the system named is MCF7 breast. As to conditions: 10 µM unless noted.
The subject of the next test is HCT-116 colon. As to conditions: 10 µM unless noted.
A further test deals with HCC-2998 colon. As to conditions: 10 µM unless noted.
Another test relates to KM12 colon. The settings on record: 10 µM unless noted.
The test system of a further test is SW-620 colon. As to conditions: 10 µM unless noted.
In a further test the test system is HS 578T breast. The settings on record: 10 µM.

Structures are written as SMILES. This is part of a sample that, as a whole, favours compounds with a hit. Of some 83,000 tested, about 20% had one in any assay.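 For each line, cells grew in 96-well plates with the test compound present at a single concentration for 48 hours.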 Unmarked numbers belong to inactive results. Activity calls are given as the source filed them. Rule for the calls: active = growth percent below 10; inactive = the rest.

Consider `COc1ccc(C2C3CCc4ccccc4C3=NN2C(=O)c2cc(OC)c(OC)c(OC)c2)cc1O` (stereo not given), for which the growth in the test on SR leukemia is 64.2%; in the test on RPMI-8226 leukemia, 45.7%; in the test with OVCAR-8 ovarian it was 99.4%; in the test on OVCAR-5 ovarian, 101%; with OVCAR-4 ovarian it was 103%; in the test with SK-OV-3 ovarian, 88%. Also, the growth is 46.6% in the test with IGROV1 ovarian; 109% with OVCAR-3 ovarian; 102% with NCI/ADR-RES ovarian; 87% in the test with T-47D breast; 89% in the test with BT-549 breast; 96.2% with MDA-MB-435 melanoma. The growth in the test with MCF7 breast was 95.8%; in the test with HCT-116 colon it was 104%; with HCC-2998 colon it was 110%; in the test on KM12 colon it was 109%.

Turning to `CCN(CC)CCCC(C)N/C(c1cccc(OC)c1)=c1\c(=O)[nH]n(-c2c3ccccc3nc3ccccc23)c(=O)\c1=C(/NC(C)CCCN(CC)CC)c1cccc(OC)c1` (stereo not given), the growth with SR leukemia is 0.449% (active); in the test on RPMI-8226 leukemia, -37.3% (active); in the test on OVCAR-8 ovarian, -7.7% (active); in the test with OVCAR-5 ovarian, 1.41% (active); with OVCAR-4 ovarian, -48.1% (active); in the test on SK-OV-3 ovarian, -10.1% (active). The growth in the test on IGROV1 ovarian was -6.96% (active); in the test with OVCAR-3 ovarian, -36.6% (active); in the test on T-47D breast it was -26.7% (active); in the test on BT-549 breast, -5.18% (active); with MDA-MB-435 melanoma it was -91.1% (active); with SW-620 colon it was -21.6% (active). Also, the growth in the test with MCF7 breast was -12.7% (active); in the test with HCT-116 colon, -9.94% (active); in the test with HCC-2998 colon, -72.7% (active); with KM12 colon, -47.4% (active).

For the molecule `Clc1ccc(-c2nc(Br)cn3ccnc23)cc1`, the growth in the test on SR leukemia is 92.2%; in the test on RPMI-8226 leukemia, 93.4%; with OVCAR-8 ovarian, 86.8%; with OVCAR-5 ovarian, 90.4%; in the test with OVCAR-4 ovarian it was 112%; with SK-OV-3 ovarian, 88.5%. Moreover, the growth in the test on IGROV1 ovarian is 74.3%; with OVCAR-3 ovarian, 82.8%; with HS 578T breast, 91.3%; in the test with T-47D breast, 54.4%; in the test on BT-549 breast, 84.1%; in the test with MDA-MB-435 melanoma, 111%. Also, the growth in the test with SW-620 colon was 91.5%; with HCT-116 colon, 77.8%; with HCC-2998 colon it was 104%; in the test with KM12 colon it was 86.6%.

Take `CCOC(=O)C(Nc1ccccc1)C(=O)OCC`: the growth in the test on SR leukemia was 106%; with RPMI-8226 leukemia, 106%; in the test with OVCAR-8 ovarian it was 105%; in the test on OVCAR-5 ovarian it was 100%; in the test on OVCAR-4 ovarian, 93%; in the test on SK-OV-3 ovarian it was 105%. Also, the growth was 92.3% with IGROV1 ovarian; 129% in the test with OVCAR-3 ovarian; 117% in the test on HS 578T breast; 102% in the test on T-47D breast; 95.1% in the test on BT-549 breast; 110% with MDA-MB-435 melanoma. Also, the growth in the test with MCF7 breast is 95.8%; in the test with HCC-2998 colon, 103%; in the test with KM12 colon, 115%.

As to `C#CC[C@@H]1C[C@]2(C)[C@H]3CC=C4[C@H]5CC(C)(C)CC[C@]5(C(=O)NCCCCN)CC[C@@]4(C)[C@]3(C)CC[C@H]2C(C)(C)[C@H]1OC(C)=O`, the growth with SR leukemia is 0.939% (active); in the test with RPMI-8226 leukemia it was -10.2% (active); with OVCAR-8 ovarian it was 3.77% (active); in the test on OVCAR-5 ovarian, 21.7%; in the test on OVCAR-4 ovarian, 50.1%; in the test on SK-OV-3 ovarian it was 116%. In addition, the growth in the test on IGROV1 ovarian was 32.8%; with OVCAR-3 ovarian, 49.3%; with HS 578T breast, 94.3%; in the test with BT-549 breast, 97.8%; in the test on MDA-MB-435 melanoma it was -34.2% (active); in the test on SW-620 colon, -23.9% (active). Moreover, the growth with MCF7 breast was 4.27% (active); in the test on HCT-116 colon, -31% (active); in the test on HCC-2998 colon, 1.58% (active); in the test on KM12 colon, 6.43% (active).

Regarding `COc1ccc(-c2cn(-c3cccc(C(=O)/C=C/c4ccc(O)c(OC)c4)c3)c(=O)[nH]2)cc1`, the growth is 7.01% (active) in the test with SR leukemia; -40.4% (active) in the test on RPMI-8226 leukemia; 11.7% with OVCAR-8 ovarian; 33% in the test with OVCAR-5 ovarian; 33.6% with OVCAR-4 ovarian; 53.6% in the test on SK-OV-3 ovarian. Besides, the growth in the test with IGROV1 ovarian is -32.8% (active); with OVCAR-3 ovarian it was -1.7% (active); in the test with NCI/ADR-RES ovarian, 12.7%; with T-47D breast, 32.1%; with BT-549 breast it was 4.04% (active); in the test with MDA-MB-435 melanoma it was 20.5%. Besides, the growth in the test with MCF7 breast is 15.2%; with HCT-116 colon it was -35.4% (active); in the test on HCC-2998 colon, 17.5%; in the test on KM12 colon, -58.7% (active).

With `Cc1ccccc1N1C(c2ccccc2)=NNC12C=CC(=O)c1c(O)cccc12` (stereo not given), the growth was 97% in the test on SR leukemia; 83.8% in the test with RPMI-8226 leukemia; 60.1% in the test on OVCAR-8 ovarian; 83.8% in the test on OVCAR-5 ovarian; 61.3% in the test with OVCAR-4 ovarian; 74.4% in the test on SK-OV-3 ovarian. In addition, the growth in the test on IGROV1 ovarian was 93.2%; with OVCAR-3 ovarian it was 60.5%; in the test with NCI/ADR-RES ovarian, 72.5%; with T-47D breast, 87.7%; in the test on BT-549 breast it was 77%; with MDA-MB-435 melanoma, -89.5% (active). For the same molecule, the growth with SW-620 colon is 98.6%; in the test with MCF7 breast, 73.5%; with HCT-116 colon, 66.5%; in the test on HCC-2998 colon it was 90.3%; in the test with KM12 colon, 77.6%.

On to `CSC1=NC(=Nc2c(C)cccc2C)C2(CCC(C(C)(C)C)CC2)N1c1ccc(Cl)cc1` (stereo not given), for which the growth in the test with SR leukemia was 26%; in the test with RPMI-8226 leukemia it was 51.5%; in the test on OVCAR-8 ovarian, 31.6%; in the test with OVCAR-5 ovarian, 72.1%; in the test with OVCAR-4 ovarian, 60%; with SK-OV-3 ovarian, 57.6%. The growth with IGROV1 ovarian is 55.4%; in the test on OVCAR-3 ovarian, 55.3%; in the test on HS 578T breast it was 65.9%; in the test with BT-549 breast, 81.4%; with MDA-MB-435 melanoma, 36.5%; with SW-620 colon, 28.6%. The growth was 43% in the test with MCF7 breast, 22.4% with HCT-116 colon, 44.3% in the test on HCC-2998 colon and 39.9% in the test with KM12 colon.

With `CCOP(=O)(O)OP(=O)(O)OCC`, the growth in the test on SR leukemia is 91.2%; in the test on RPMI-8226 leukemia, 95.8%; with OVCAR-8 ovarian it was 119%; in the test on OVCAR-5 ovarian it was 96.9%; with OVCAR-4 ovarian, 105%; with SK-OV-3 ovarian, 97.3%. In addition, the growth is 97.3% in the test with IGROV1 ovarian; 105% in the test on OVCAR-3 ovarian; 105% in the test on NCI/ADR-RES ovarian; 92.5% in the test on T-47D breast; 102% in the test on BT-549 breast; 110% with MDA-MB-435 melanoma. The growth is 103% with SW-620 colon; 94.1% in the test with MCF7 breast; 106% in the test with HCT-116 colon; 104% in the test with HCC-2998 colon; 103% with KM12 colon.

The values are drawn from PubChem BioAssay (NCI).
